Vif-A3F inh: inhibitors of Vif-A3F interaction; HeLa A3F-eYFP + Vif (tagged APOBEC3F with the HIV-1 protein that degrades it), YFP fluorescence increase; Potency, µM (highest dose often 46.1 µM), for the others: top-dose activity, negative = active; 390,000 compounds, 0.2% hits; AID 602313; note: potency is the fitted concentration of half-maximal effect; % of control where 0% means no effect; nearly all actives have a fitted effect of over 65% in size
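HeLa cells stably expressing Vif plus C-terminally eYFP-tagged A3F were seeded, incubated overnight at 37 deg C, dosed with compound, incubated overnight again at 37 deg C. Yellow fluorescence (Ex 488/Em 500-530) reported blocked Vif-mediated A3F-eYFP degradation.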
MCF10A rerep: induces DNA re-replication in MCF 10a normal breast cells; 350,000 compounds, 2.9% hits; MCF 10A DNA re-replication, Hoechst nuclear intensity, 48 h; Potency, µM (series often up to 46.1 µM), for the others: at the top dose activity, positive = re-replication, most hits filed as activators; note: potency is the fitted concentration of half-maximal effect; % of control where 0% means no effect; nearly all actives have a fitted effect of over 50% in size
Giardia kill: Giardia lamblia killing; Giardia lamblia trophozoite viability; activity change, % at 7.66 µM, hits read low; 340,000 compounds, 0.15% hits; AID 540267; in the data active = activity change below about -80%; inconclusive = between about -30% and that limit;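 note: parasites exposed to compound for two days anaerobically before the ATP read; % is set by controls: 0 for no effect and ±100 for the full control effect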
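Compounds were tested on trophozoites seeded at 100 cells/well and held 48 hrs at 37 deg C anaerobically. An ATP-based luminescent kit measured the remaining live cells.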
SW480 rereplic: DNA re-replication induction in SW480 cells | SW480 DNA re-replication, Hoechst DNA content imaging, 48 h | Potency, µM (doses to about 46.1 µM), for inactives: top-dose re-replication activation, hits mostly activators | 340,000 compounds, 1.8% hits; note: potency is the fitted concentration of half-maximal effect; % of control where 0% means no effect; nearly all actives have a fitted effect of over 55% in size
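Compounds, transferred as 23 nL by pin tool, were incubated with cells for 48 hr; DNA content per nucleus was then quantified by Hoechst staining and fluorescence plate imaging.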
Vif-A3G inh: blocks the Vif interaction with human APOBEC3G. Q9HC16. HeLa A3G-eYFP + Vif (tagged APOBEC3G with the HIV-1 protein that degrades it), YFP fluorescence, overnight. Potency, µM (highest dose often 46.1 µM), for the others: at the highest dose activity, negative = active, actives largely listed as inhibitors. 410,000 compounds, 0.076% hits. AID 602310; note: potency is the fitted concentration of half-maximal effect; % is set by controls: 0 for no effect and ±100 for the full control effect; nearly all actives have a fitted effect of over 60% in size
Target sequence (Q9HC16 whole entry, looked up): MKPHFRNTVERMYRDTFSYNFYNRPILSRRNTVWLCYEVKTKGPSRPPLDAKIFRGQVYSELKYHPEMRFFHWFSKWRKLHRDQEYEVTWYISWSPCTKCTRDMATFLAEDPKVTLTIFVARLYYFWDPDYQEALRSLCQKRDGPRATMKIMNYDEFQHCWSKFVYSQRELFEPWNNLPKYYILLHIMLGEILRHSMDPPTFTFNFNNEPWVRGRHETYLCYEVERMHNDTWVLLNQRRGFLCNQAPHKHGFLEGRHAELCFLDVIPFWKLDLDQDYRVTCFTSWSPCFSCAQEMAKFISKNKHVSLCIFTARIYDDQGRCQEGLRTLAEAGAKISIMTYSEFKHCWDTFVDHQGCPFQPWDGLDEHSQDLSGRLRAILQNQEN
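Read-out is eYFP fluorescence (Ex 488/Em 500-530) from Vif-expressing HeLa A3G-eYFP cells; more signal means A3G escaped Vif-mediated degradation. Cells plated overnight, compound pinned in, incubated overnight at 37 deg C.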
IL-1B inflam inh: inflammasome signaling inhibition, IL-1 beta readout; THP-1 LPS/ATP IL-1B secretion, AlphaLISA, 16 h; hits give low values; activity change, % at 57.5 µM; 360,000 compounds, 4.7% hits; AID 743279; in the data active = activity change below about -50%; inconclusive = mostly about -30% to -49%; note: % is set by controls: 0 for no effect and ±100 for the full control effect
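THP-1 cells pretreated 1 hr with compounds (up to 57.5 uM final), then stimulated with LPS (250 ng/mL final) plus ATP (1.25 mM final); secreted IL-1B measured by AlphaLISA after 16 hr, decreased signal indicating inhibition.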
* hit, by the source's call; ? = inconclusive; / = no result given. Compounds with a hit are over-represented: about 6.9% of the library has one in this group of screens. Unless noted, calls come from the whole dose curve; as a rule, active = well fitted curve in the direction sought with a large enough effect; inconclusive = small, poorly fitted or top-dose-only effect, or another doubt; inactive = no such curve, though single readings can be large; an effect the other way counts as inactive or inconclusive.

SMILES | Vif-A3F inh | MCF10A rerep | Giardia kill | SW480 rereplic | Vif-A3G inh | IL-1B inflam inh
CCOc1ccc2nc(N3CCCC(C(=O)NCCc4ccc(OC)cc4OC)C3)sc2c1 (centres undefined) | 2% | / | / | / | -7% | /
Cc1nc(C)c(-c2ccc(SCC(=O)Nc3ccc(Cl)c(Cl)c3)nn2)s1 | -8% | / | / | / | -3% | /
COc1ccc(C(=O)/C=C/c2ccc(OC)cc2OC)c(O)c1 | -5% | 16% | 13 | ? | -9% | -13
COc1cccc(C(=O)Nc2cccc(-c3nc4ncccc4o3)c2C)c1 | 7% | -1% | 13 | 2% | -3% | ?
CCC(C)C(NC(=O)OC(C)(C)C)C(=O)NC1COC2CC(n3cc(C)c(=O)[nH]c3=O)OC12 (centres undefined) | / | / | 1 | / | -3% | /
O=C(CC1(O)C(=O)Nc2cc(Cl)cc(Cl)c21)c1ccncc1 (centres undefined) | -8% | ? | -10 | ? | -23% | -100*
CCCCN1CC(c2nc3ccccc3n2CCCCOc2ccccc2C)CC1=O (centres undefined) | -1% | / | / | / | 0% | /
Clc1cccc(-n2cc(-c3ccccc3)c3c(N4CCCCC4)ncnc32)c1 | -10% | / | / | / | -4% | /
Cc1ccc(-c2nc3ccccc3[nH]2)cc1NC(=O)c1ccc2c(c1)OCO2 | 0% | -8% | -28 | 9% | 0% | -17
Cc1cc(C)c(Cn2c(=O)n(CCC(=O)NCc3ccc4c(c3)OCO4)c(=O)c3ccccc32)c(C)c1 | -1% | / | / | / | -3% | /
CN(C)CCCN1C(=O)c2cccc3c(Br)ccc(c23)C1=O | -10% | 7.3µM* | -5 | ? | 7% | -74*
O=C(CSc1nnnn1-c1ccc2c(c1)OCO2)NCc1ccccc1 | -4% | 26% | -12 | 16µM* | ? | 86
C[N+](C)(C)c1ccc(/C=C2\C=Cc3ccccc32)cc1 | / | / | / | / | 4% | /
COc1ccc(/C=N/n2c(SC)nnc2-c2ccccc2)c(OC)c1OC | 4% | 15µM* | -12 | 5.8µM* | -25% | -9
Cc1ccc(-c2noc(CN(C(=O)c3cccs3)C(C)C)n2)cc1 | 4% | ? | 6 | ? | 3% | -78*
c1ccc(CNc2nc3ccccc3[nH]2)cc1 | -6% | ? | 0 | ? | -9% | -60*
O=C(N/N=C/c1sc(N2CCOCC2)nc1-c1ccccc1)c1cccc(S(=O)(=O)N2CCCC2)c1 | -3% | 15µM* | 2 | 5% | -3% | 56
CCc1cc(C(=O)Nc2c(C)nn(Cc3ccccc3Cl)c2C)no1 | -3% | / | / | / | -3% | /
COc1ccccc1/C=C/c1nc(C#N)c(N2CCN(C)CC2)o1 | -2% | / | / | / | -3% | /
O=C(/C=C/c1ccccc1)NC(=S)Nc1ccccc1 | -6% | -11% | 23 | ? | 2% | -61*
Cc1sc2ncnc(N3CCC(C(=O)NNC(=O)c4ccc(Cl)cc4)CC3)c2c1C | 0% | 14% | -1 | 3% | 2% | -81*
COc1cc(/C=C/C(=O)c2ccc3c(c2)OCO3)cc(OC)c1OC | -3% | 179% | -11 | 284% | -22% | -97*
COc1ccc(C(=O)Nc2cnn(Cc3ccc(Cl)cc3)c2)cc1OC | 5% | 12µM* | -5 | -694% | -13% | -1
COc1cc2oc3ccccc3c(=O)c2cc1OC | -2% | -2% | 14 | -13% | 4% | -51*
Cc1ccnc(NC(=O)c2ccc(OCC3CCCO3)cc2)c1 (centres undefined) | -6% | -8% | -85* | ? | 1% | -17
SMILES | Vif-A3F inh | MCF10A rerep | Giardia kill | SW480 rereplic | Vif-A3G inh | IL-1B inflam inh
CCOc1ccc(Nc2c(S(=O)(=O)c3ccc(Cl)cc3)cnc3ccc(OC)cc23)cc1 | 0% | / | / | / | 4% | /
CCOC(=O)c1c(C)nn(-c2ccc(NC(=O)c3cccs3)cc2)c1C | -2% | 26% | 3 | -1% | -13% | -96*
CC(Oc1ccc(Br)cc1)C(=O)Nc1ccc(S(=O)(=O)N(C)C2CCN(C)CC2)cc1 (centres undefined) | -5% | ? | -16 | ? | -6% | -98*
CC(C)(C)c1ccc(N=C2SCC(=O)N2Cc2cccs2)cc1 | -13% | 23µM* | 6 | ? | -2% | /
COC(=O)c1ccc2c(c1)C(=O)/C(=C/c1ccc(O)cc1)O2 | 2% | ? | -4 | ? | -7% | 13
O=C(O)C1CCC(=O)N1Cc1ccc(F)cc1 (centres undefined) | -5% | 16µM* | -4 | 10% | -2% | 5
Cn1ncc2c(O/N=C(\N)c3ccc(C(F)(F)F)cc3)ncnc21 | 6% | ? | 16 | 7.3µM* | 0% | -70*
O=C(NC1CCCC1)c1ccc2c(=O)n(Cc3ccccc3)c(SCc3cccc([N+](=O)[O-])c3)nc2c1 | 4% | / | / | / | -2% | /
Cc1cc(-c2nc(C)c(-c3nnc(SCC(=O)Nc4cc(Cl)cc(Cl)c4)n3C)s2)no1 | 2% | 11% | -8 | -4% | 0% | -4
CC(C)CNC(=O)c1c(N)n(/N=C/c2ccccn2)c2nc3ccccc3nc12 | -15% | 18µM* | 9 | ? | 1% | -10
CCOc1ccc(NC(=O)c2sc3nc4c(cc3c2N)CN(Cc2ccccc2)CC4)cc1 | ? | / | / | / | -11% | /
COc1cc(C(=O)Nc2nc3ccc(S(C)(=O)=O)cc3s2)cc(OC)c1C | 1% | 3% | ? | 18µM* | -16% | -6
CC(C)[C@H](NC(=O)c1ccccc1)C(=O)OCC(=O)/C=C1/N(C)c2ccccc2C1(C)C | 3% | ? | -15 | 26% | -2% | 17
COc1ccc(NC(=O)CC2C(=O)N(c3ccc(C)cc3)C(=O)N2Cc2ccc(C)cc2)cc1 (centres undefined) | 0% | / | / | / | 3% | /
CCOC(=O)/C=C/C(=O)OCC(=O)Nc1ccc(Cl)cn1 | 2% | 21µM* | 3 | 1% | -3% | 8
COc1ccccc1NC(=O)NC1(C(=O)N2CCCCC2)CCCCC1 | 15% | 5% | 14 | 3% | 5% | -76*
CCC1CCCCN1S(=O)(=O)c1ccc(NC(=O)c2nc(S(C)(=O)=O)ncc2Cl)cc1 (centres undefined) | 6% | ? | -3 | ? | 0% | -101*
O=C(/C=C/c1ccc(O)cc1)c1ccc(O)cc1O | -1% | 15µM* | 7 | -53% | -28% | -17
CN([C@@H](C(=O)OC(C)(C)C)c1ccccc1)S(=O)(=O)c1cccc(S(=O)(=O)N(C)[C@@H](C(=O)OC(C)(C)C)c2ccccc2)c1 | 0% | ? | -8 | -6% | -5% | 17
OC(CNCC1CCCO1)Cn1c2ccc(Cl)cc2c2cc(Cl)ccc21 (centres undefined) | -10% | ? | -11 | 19% | -18% | -80*
O=C(C[n+]1ccnc2ccccc21)c1ccc(Br)cc1 | / | / | / | / | -1% | /
Cc1ccc(NC(=O)c2c(C)oc3nc(C)nc(N4CCCC4)c23)c(C)c1 | 0% | / | / | / | -1% | /

High-throughput results as filed in PubChem.
